Compound activity from PubChem BioAssay.
Shown is part of a subset that was picked to be rich in hits.
C diff growth: C. difficile growth inhibition | growth activity, negative = inhibition, % at 16 µg/mL (by protocol) | 86,000 tested, 0.25% active | AID 1259249 | Clostridium difficile clinical isolate growth, OD600, 24 h; active compounds read low;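 active = mean growth activity at or below -80% and every replicate also at or below -80%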;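 note: 0% = DMSO wells and -100% = levofloxacin 16 µg/mL wells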
* marks the source's active call; other numbers are inactive results; ! = a repeat was not active.

For COc1ccc(NC(=O)Nc2cccc3c2O[C@H](CN(C)Cc2ccc(C(F)(F)F)cc2)[C@H](C)CN([C@@H](C)CO)C3=O)cc1 the results were C diff growth -101*.
For C[C@@H]1CN([C@@H](C)CO)C(=O)c2cc(NC(=O)Cc3cn(C)c4ccccc34)ccc2O[C@H]1CN(C)S(=O)(=O)c1ccc(Cl)cc1 the results were C diff growth 9.
`COc1ccc(S(=O)(=O)N[C@H]2CC[C@@H](CC(=O)NCCc3ccncc3)O[C@H]2CO)cc1` gave C diff growth -2.
For CC(C)NC(=O)N[C@@H]1CC[C@@H](CCNC(=O)C2CCC2)O[C@H]1CO the results were C diff growth 0.
Screening CNC(=O)C[C@@H]1CC[C@@H]2[C@H](COC[C@H](O)CN2C(=O)Nc2ccc(Cl)c(Cl)c2)O1 returned C diff growth -12.
`COc1ccccc1C#Cc1ccc2c(c1)[C@H]1[C@H](CCN1C(=O)c1ccccc1)[C@H](CO)N2` gave C diff growth 2.
O=C(C[C@H]1CC[C@@H](NC(=O)Nc2ccccc2)[C@@H](CO)O1)NCc1ccccn1 was read as C diff growth 1.
For COc1ccc(-c2ccc(C3[C@@H]4CN(Cc5cccc(OC)c5)C[C@H]3N4)cc2)cc1 (stereo partly drawn) the results were C diff growth -81*!.
`COc1ccccc1CNC(=O)C[C@@H]1C[C@@H]2c3cc(NC(=O)Nc4ccccc4F)ccc3O[C@@H]2[C@H](CO)O1` gave C diff growth 0.
CCCC#Cc1ccc2c(c1)[C@@H]1[C@@H](CCN1S(=O)(=O)c1ccc(F)cc1)[C@H](CO)N2 was read as C diff growth -4.
For O=C(N[C@@H]1CC[C@H](CCNS(=O)(=O)c2ccccc2Cl)O[C@H]1CO)c1ccccc1 the results were C diff growth -2.
Screening COc1ccccc1C#Cc1ccc2c(c1)[C@@H]1[C@@H](CCN1C(=O)c1ccncc1)[C@@H](CO)N2 returned C diff growth -95*.
`COc1ccc(CN(C)C[C@@H]2OCCCC[C@H](C)Oc3ccc(NC(=O)Nc4cccc5ccccc45)cc3C(=O)N([C@H](C)CO)C[C@H]2C)cc1` gave C diff growth -94*.
For CCCNC(=O)[C@@H]1N[C@@H]2c3ccc(C4=CCCCC4)c(=O)n3C[C@@H]2[C@H]1CO the results were C diff growth 0.
CN(C)C(=O)c1cccc(-c2ccc3c(c2)[C@@H]2[C@@H](CCN2Cc2ccccc2F)[C@@H](CO)N3)c1 was read as C diff growth -20.
Screening CN(C)C(=O)c1cccc(-c2ccc3c(c2)[C@H]2[C@H](CCN2C(=O)c2cnccn2)[C@@H](CO)N3)c1 returned C diff growth 4.
Screening N#Cc1ccc(-c2ccc(C3[C@@H]4CN(C(=O)Nc5ccc(C(F)(F)F)cc5)C[C@H]3N4)cc2)cc1 (stereo partly drawn) returned C diff growth -96*!.
O=C(Nc1ccccc1F)N1CCCCN2[C@H](CO)[C@@H](c3ccc(/C=C/c4ccccc4)cc3)[C@@H]2C1 was read as C diff growth 50.
C[C@@H]1CN([C@@H](C)CO)C(=O)c2cc(NC(=O)CCCN(C)C)ccc2O[C@@H](C)CCCCO[C@@H]1CN(C)S(=O)(=O)c1cn(C)cn1 was read as C diff growth -9.
For Cc1ccc(-c2ccc(C3[C@@H]4CN(C(=O)Nc5ccc(C(F)(F)F)cc5)C[C@H]3N4)cc2)cc1 (stereo partly drawn) the results were C diff growth -92*!.
For COc1ccc(-c2ccc(C3[C@@H]4CN(S(=O)(=O)c5cccc(C)c5)C[C@H]3N4)cc2)cc1 (stereo partly drawn) the results were C diff growth -4.
C[C@@H]1CN([C@H](C)CO)C(=O)Cc2cc(NC(=O)NC3CCCCC3)ccc2O[C@@H]1CN(C)C(=O)Nc1ccc2c(c1)OCO2 was read as C diff growth -3.
C[C@@H]1CN([C@@H](C)CO)C(=O)Cc2cc(NC(=O)CCCN(C)C)ccc2O[C@H]1CN(C)Cc1ccc(C(F)(F)F)cc1 was read as C diff growth 8.
For COc1ccccc1CNC(=O)C[C@@H]1CC[C@H](NC(C)=O)[C@H](CO)O1 the results were C diff growth 11.
COc1ccc(C#Cc2ccc([C@@H]3[C@@H](CO)N4CCCCN(C(=O)Nc5ccc(F)cc5)C[C@H]34)cc2)cc1 was read as C diff growth 32.
`COc1ccc(C#Cc2ccc([C@@H]3[C@H]4CN(Cc5ccccc5F)CCCCN4[C@H]3CO)cc2)cc1` gave C diff growth -94*.
Screening Cc1ccc(S(=O)(=O)Nc2cccc3c2O[C@@H](CN(C)C(=O)Nc2c(C)noc2C)[C@H](C)CN([C@@H](C)CO)C3=O)cc1 returned C diff growth 12.
C[C@@H]1CN([C@@H](C)CO)C(=O)Cc2cc(NC(=O)CCN3CCOCC3)ccc2O[C@H]1CN(C)S(=O)(=O)c1ccc(Cl)cc1 was read as C diff growth -2.
`O=C(Nc1ccc(F)cc1)N1C[C@@H]2N[C@H](C1)C2c1ccc(-c2cccnc2)cc1` (stereo partly drawn) gave C diff growth -5.
For C[C@@H]1CN([C@H](C)CO)C(=O)c2cc(NC(=O)NC3CCCCC3)ccc2O[C@@H]1CN(C)C(=O)Nc1cccc2ccccc12 the results were C diff growth -11.
For COc1ccc(-c2ccc(C3[C@H]4CNC[C@@H]3N4C(=O)Nc3ccc(F)cc3)cc2)cc1 (stereo partly drawn) the results were C diff growth 49.
For CNC[C@H]1Oc2ccc(NC(=O)c3ccncc3)cc2CC(=O)N([C@H](C)CO)C[C@H]1C the results were C diff growth -7.
For COc1cccc(NC(=O)N2CC3(C2)[C@H](c2ccccc2)[C@@H](CO)N3C(=O)C2CCC2)c1 the results were C diff growth -1.
COCC#Cc1ccc([C@@H]2[C@@H](CO)N3CCCCN(Cc4ccccc4F)C[C@H]23)cc1 was read as C diff growth 0.
C[C@@H]1CN([C@@H](C)CO)C(=O)c2cc(NC(=O)Nc3ccc(C(F)(F)F)cc3)ccc2O[C@@H](C)CCCCO[C@@H]1CN(C)CC1CCCCC1 was read as C diff growth -12.
`O=C(c1ccccc1)N1CC[C@@H]2[C@@H](CO)Nc3ccc(C#Cc4ccccc4F)cc3[C@@H]21` gave C diff growth 91.
For CC(C)CC#Cc1ccc([C@H]2[C@H]3CN(C(=O)Nc4ccccc4)CCCCN3[C@H]2CO)cc1 the results were C diff growth 30.
For CNC(=O)C[C@H]1CC[C@H]2[C@@H](COC[C@H](O)CN2C(=O)Nc2ccc(Cl)c(Cl)c2)O1 the results were C diff growth -28.
For C[C@@H]1CN([C@@H](C)CO)S(=O)(=O)c2ccc(C#CCN(C)C)cc2O[C@H]1CN(C)Cc1ccc2c(c1)OCO2 the results were C diff growth -2.
CNC[C@@H]1Oc2ccc(NC(=O)Nc3ccccc3)cc2CC(=O)N([C@@H](C)CO)C[C@@H]1C was read as C diff growth -3.
